# In PubChem BioAssay AID1159580 (chemical genetic matrix, 2015):
# Among all 5,500 compounds or so, about 2,000 (36%) were called active. Roughly 18% stayed inconclusive and do not appear here. This is one part of the list. A number with no mark means an inactive call. Cut-off read from the data, not from the text of the source: active = normalized growth mostly below about 0.91 (no sharp cut-off); inconclusive = no clear call, values can overlap the other calls; inactive = mostly above about 0.92.
# Experiment: chemical genetic growth profiling, strain panel (AID 1159580);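 note: tested at 20 µM; growth read once vehicle control cultures reached saturation at 30 °C; 1 = growth at the plate median or of vehicle wells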
# Settings: S. cerevisiae deletion strains, growth OD
# [1] = locus YDL101C, strain DUN1, stronger effect = lower value
# [2] = locus YHR030C, strain SLT2, stronger effect = lower value
smiles,measurement,setting,value
N/C(=N/OC(=O)c1ccc(Cl)cc1)c1ccc(F)cc1F,normalized growth,"locus YAR019C, strain CDC15, stronger effect = lower value",0.896
same,normalized growth,"locus YBL105C, strain PKC1, stronger effect = lower value",0.917
same,normalized growth,"locus YBR135W, strain CKS1, stronger effect = lower value",0.9
same,normalized growth,"locus YBR136W, strain MEC1, stronger effect = lower value",0.921
same,normalized growth,"locus YBR160W, strain CDC28, stronger effect = lower value",0.903
same,normalized growth,"locus YDL017W, strain CDC7, stronger effect = lower value",0.923
same,normalized growth,"locus YDL028C, strain MPS1, stronger effect = lower value",0.916
same,normalized growth,[1],0.94
same,normalized growth,"locus YDL108W, strain KIN28, stronger effect = lower value",0.914
same,normalized growth,"locus YDL132W, strain cdc53, stronger effect = lower value",0.879 (active)
same,normalized growth,"locus YDL214C, strain PRR2, stronger effect = lower value",0.559 (active)
same,normalized growth,"locus YDR052C, strain DBF4, stronger effect = lower value",0.913
same,normalized growth,"locus YDR054C, strain cdc34, stronger effect = lower value",0.871 (active)
same,normalized growth,"locus YDR226W, strain ADK1, stronger effect = lower value",0.899
same,normalized growth,"locus YDR477W, strain SNF1, stronger effect = lower value",0.491 (active)
same,normalized growth,"locus YER123W, strain YCK3, stronger effect = lower value",0.482 (active)
same,normalized growth,"locus YER133W, strain GLC7, stronger effect = lower value",0.446 (active)
same,normalized growth,"locus YFL009W, strain cdc4, stronger effect = lower value",0.872 (active)
same,normalized growth,"locus YFL029C, strain CAK1, stronger effect = lower value",0.889
same,normalized growth,"locus YFR003C, strain YPI1, stronger effect = lower value",0.919
same,normalized growth,"locus YFR019W, strain FAB1, stronger effect = lower value",0.541 (active)
same,normalized growth,"locus YFR028C, strain CDC14, stronger effect = lower value",0.916
same,normalized growth,"locus YGR040W, strain KSS1, stronger effect = lower value",0.505 (active)
same,normalized growth,"locus YGR052W, strain FMP48, stronger effect = lower value",0.487 (active)
same,normalized growth,"locus YGR092W, strain DBF2, stronger effect = lower value",0.305 (active)
same,normalized growth,[2],0.139 (active)
same,normalized growth,"locus YHR079C, strain IRE1, stronger effect = lower value",0.244 (active)
same,normalized growth,"locus YHR082C, strain KSP1, stronger effect = lower value",0.465 (active)
same,normalized growth,"locus YHR205W, strain SCH9, stronger effect = lower value",0.21 (active)
same,normalized growth,"locus YIL147C, strain SLN1, stronger effect = lower value",0.91
same,normalized growth,"locus YJL095W, strain BCK1, stronger effect = lower value",0.243 (active)
same,normalized growth,"locus YJL128C, strain PBS2, stronger effect = lower value",0.977
same,normalized growth,"locus YJL157C, strain FAR1, stronger effect = lower value",0.543 (active)
same,normalized growth,"locus YJR016C, strain ILV3, stronger effect = lower value",0.892 (active)
same,normalized growth,"locus YJR066W, strain TOR1 (second series), stronger effect = lower value",0.239 (active)
same,normalized growth,"locus YJR066W, strain TOR1, stronger effect = lower value",0.309 (active)
same,normalized growth,"locus YKL048C, strain ELM1, stronger effect = lower value",0.821
same,normalized growth,"locus YKL067W, strain YNK1, stronger effect = lower value",0.631 (active)
same,normalized growth,"locus YKL101W, strain HSL1, stronger effect = lower value",0.593 (active)
same,normalized growth,"locus YKL193C, strain SDS22, stronger effect = lower value",0.887 (active)
same,normalized growth,"locus YKL203C, strain TOR2, stronger effect = lower value",0.384 (active)
same,normalized growth,"locus YLR113W, strain HOG1, stronger effect = lower value",0.348 (active)
same,normalized growth,"locus YLR133W, strain CKI1, stronger effect = lower value",0.659 (active)
same,normalized growth,"locus YLR403W, strain SFP1, stronger effect = lower value",0.419 (active)
same,normalized growth,"locus YML070W, strain DAK1, stronger effect = lower value",0.556 (active)
same,normalized growth,"locus YMR001C, strain CDC5, stronger effect = lower value",0.891
same,normalized growth,"locus YMR205C, strain PFK2 (second series), stronger effect = lower value",0.684 (active)
same,normalized growth,"locus YMR277W, strain FCP1, stronger effect = lower value",0.881 (active)
same,normalized growth,"locus YNL006W, strain LST8, stronger effect = lower value",0.896 (active)
same,normalized growth,"locus YNL020C, strain ARK1, stronger effect = lower value",0.579 (active)
same,normalized growth,"locus YNL161W, strain CBK1, stronger effect = lower value",0.894 (active)
same,normalized growth,"locus YNL183C, strain NPR1, stronger effect = lower value",0.37 (active)
same,normalized growth,"locus YNL207W, strain RIO2, stronger effect = lower value",0.854 (active)
same,normalized growth,"locus YNL222W, strain SSU72, stronger effect = lower value",0.913
same,normalized growth,"locus YNL307C, strain MCK1 (second series), stronger effect = lower value",0.38 (active)
same,normalized growth,"locus YOL078W, strain AVO1, stronger effect = lower value",0.879 (active)
same,normalized growth,"locus YOL136C, strain PFK27, stronger effect = lower value",0.542 (active)
same,normalized growth,"locus YOR061W, strain CKA2, stronger effect = lower value",0.731
same,normalized growth,"locus YOR119C, strain RIO1, stronger effect = lower value",0.463 (active)
same,normalized growth,"locus YOR231W, strain MKK1, stronger effect = lower value",0.276 (active)
same,normalized growth,"locus YOR329C, strain SCD5, stronger effect = lower value",0.899 (active)
same,normalized growth,"locus YPL031C, strain PHO85, stronger effect = lower value",0.395 (active)
same,normalized growth,"locus YPL153C, strain RAD53, stronger effect = lower value",0.398 (active)
same,normalized growth,"locus YPL204W, strain HRR25, stronger effect = lower value",0.425 (active)
same,normalized growth,"locus YPL209C, strain IPL1, stronger effect = lower value",0.902
same,normalized growth,"locus YPL256C, strain CLN2, stronger effect = lower value",0.368 (active)
same,normalized growth,"locus YPR025C, strain CCL1, stronger effect = lower value",0.898
same,normalized growth,"locus YPR106W, strain ISR1, stronger effect = lower value",0.947
same,normalized growth,"locus YPR111W, strain DBF20, stronger effect = lower value",0.936
same,normalized growth,"strain NNK1, stronger effect = lower value",0.917
same,normalized growth,"strain TSCII, stronger effect = lower value",0.878 (active)
C/C(=N/OC(=O)c1ccc(Cl)cc1)c1ccc(F)cc1,normalized growth,"locus YAL013W, strain DEP1, stronger effect = lower value",0.946
same,normalized growth,"locus YBR229C, strain ROT2, stronger effect = lower value",0.96
same,normalized growth,[1],0.952
same,normalized growth,"locus YDR150W, strain NUM1, stronger effect = lower value",0.913
same,normalized growth,"locus YEL061C, strain CIN8, stronger effect = lower value",0.889 (active)
same,normalized growth,"locus YGR078C, strain PAC10, stronger effect = lower value",0.961
same,normalized growth,[2],0.448 (active)
same,normalized growth,"locus YHR087W, strain rtc3, stronger effect = lower value",0.953
same,normalized growth,"locus YJR043C, strain POL32, stronger effect = lower value",0.914 (active)
same,normalized growth,"locus YJR075W, strain HOC1, stronger effect = lower value",0.847 (active)
same,normalized growth,"locus YLR039C, strain RIC1, stronger effect = lower value",0.515 (active)
same,normalized growth,"locus YLR058C, strain SHM2 (second series), stronger effect = lower value",0.982
same,normalized growth,"locus YLR085C, strain ARP6, stronger effect = lower value",0.598 (active)
same,normalized growth,"locus YLR262C, strain YPT6, stronger effect = lower value",0.462 (active)
same,normalized growth,"locus YML094W, strain GIM5, stronger effect = lower value",0.809 (active)
same,normalized growth,"locus YMR219W, strain ESC1, stronger effect = lower value",0.957
same,normalized growth,"locus YMR263W, strain SAP30, stronger effect = lower value",0.939
same,normalized growth,"locus YNL128W, strain TEP1, stronger effect = lower value",0.943
same,normalized growth,"locus YNL153C, strain GIM3, stronger effect = lower value",0.908 (active)
same,normalized growth,"locus YNL298W, strain CLA4 (second series), stronger effect = lower value",0.85
same,normalized growth,"locus YNL322C, strain KRE1, stronger effect = lower value",0.975
same,normalized growth,"locus YNR030W, strain Alg12, stronger effect = lower value",0.879 (active)
same,normalized growth,"locus YOL006C, strain TOP1, stronger effect = lower value",0.467 (active)
same,normalized growth,"locus YPL055C, strain LGE1, stronger effect = lower value",0.811 (active)
same,normalized growth,"locus YPL241C, strain CIN2, stronger effect = lower value",0.829 (active)
same,normalized growth,"locus YPR135W, strain CTF4, stronger effect = lower value",0.763
